Only some compounds are listed: those with a hit (about 14% of all), similar ones and a draw of the others.
Pf growth 96h: P. falciparum growth inhibition at 96 hour, primary screen for plastid delayed-death inhibitors; 320,000 tested, 6.9% active; P. falciparum luciferase reporter growth, 96 h; Potency, µM (highest dose often 28.7 µM), hits mostly inhibitors; AID 504834
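Plates of compound plus infected erythrocytes (2% hematocrit, 0.05% parasitemia final) incubate 96 hours, 37 C, 5% CO2. Detection reagent added; reduced luminescence from the parasites' luciferase reporter flags inhibition.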
Giardia FBPA inh: inhibitors of Giardia lamblia fructose-1,6-bisphosphate aldolase. purified Giardia FBPA. A8B2U2. 290,000 tested, 0.71% active. Potency, µM (highest dose often 59.6 µM), usual class: inhibitors; note: nearly all actives have a fitted effect of over 55% in size
Target sequence (A8B2U2 whole entry, looked up): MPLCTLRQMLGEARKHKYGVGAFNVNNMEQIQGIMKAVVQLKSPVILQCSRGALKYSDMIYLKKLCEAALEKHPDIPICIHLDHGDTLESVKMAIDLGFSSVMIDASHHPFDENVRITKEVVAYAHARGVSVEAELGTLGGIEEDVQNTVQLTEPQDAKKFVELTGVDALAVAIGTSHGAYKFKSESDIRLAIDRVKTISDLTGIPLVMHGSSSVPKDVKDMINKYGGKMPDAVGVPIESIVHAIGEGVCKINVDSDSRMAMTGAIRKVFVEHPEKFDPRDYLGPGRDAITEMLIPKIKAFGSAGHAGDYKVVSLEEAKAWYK
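40 nM FBPA preincubated 10 min at RT with compound (up to 57.5 uM final), then substrate plus GAPDH/TPI/NAD/arsenate coupling and diaphorase/resazurin added. Fluorescence read after 20 min at RT, 525/598 nm.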
Sm TGR block: inhibitors of Schistosoma mansoni thioredoxin glutathione reductase; Q962Y6; purified TGR, DTNB reduction, TNB absorbance 405 nm; Potency, µM (titrated, usually from 114 µM), usual class: inhibitors; 360,000 tested, 3% active; AID 485364; note: nearly all actives have a fitted effect of over 60% in size
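Kinetic colorimetric format: TGR-catalysed, NADPH-driven DTNB reduction monitored via TNB absorbance. Enzyme dispensed at 20 nM; compound exposure 15 min at room temperature before reaction start.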
HCMV antiviral: blocks human cytomegalovirus replication; activity change, negative = inhibition, % at 57.5 µM; AID 1259415; 410,000 tested, 4.5% active; HFF cells, HCMV-luciferase reporter, 72 h; hits give low values; in the data active = activity change below about -60%; inconclusive = no clear call, values can overlap the other calls; inactive = above about -39%
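Compounds were evaluated in HFFs infected with an HCMV luciferase reporter virus (MOI 1 PFU/cell). Luciferase in lysates collected 72 h post infection served as the replication measure.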
Pf growth 48h: P. falciparum growth inhibition at 48 hours (one generation); 310,000 tested, 5.9% active; Potency, µM (titrated, usually from 28.7 µM), actives largely listed as inhibitors; P. falciparum luciferase growth in erythrocytes, 48 h
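Parasite viability was followed by luminescence of a genomically integrated firefly luciferase. Cultures held 0.1% parasitemia at 2% hematocrit (final), incubated under 5% CO2 at 37 C.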
Numbers stand for hits; n = inactive; u = inconclusive; x = not tested or not shown; [ ] = another dose, or the depositor's remark. Unless noted, calls come from the whole dose curve; as a rule, active = well fitted curve in the direction sought with a large enough effect; inconclusive = small, poorly fitted or top-dose-only effect, or another doubt; inactive = no such curve, though single readings can be large; an effect the other way counts as inactive or inconclusive.

SMILES	Pf growth 96h	Giardia FBPA inh	Sm TGR block	HCMV antiviral	Pf growth 48h
COc1ccc(NC(=O)CSc2nc(-c3cccc(C)c3)[nH]c2-c2ccccc2)cc1OC	x	x	u	n	x
CCCCCCCCN1C(=O)[C@H](CC(=O)N2CCN(C(=O)C3CC3)CC2)C[C@@]2(C(=O)OC)CCCCC=C12	x	x	x	n	x
O=C(c1ccc2c3c(cccc13)CC2)C1CCCN(C(=O)c2cccnc2)C1 (centres undefined)	u	n	n	u	u
CCCn1c(N)c(C(=O)CSc2nc(C)cs2)c(=O)n(C)c1=O	9.28µM	n	n	n	n
Cc1cc(/C=C2\SC(=S)N(C)C2=O)c(C)n1-c1ccc(O)cc1	n	n	u	-97	n
C=CCNC(=S)N1CCC(C(=O)c2ccc(Cl)cc2)CC1	9.3µM	u	n	n	n
O/N=C(/Cc1ccccn1)c1ccccc1	x	n	n	n	n
CCOC(=O)C1=C(C)N=c2s/c(=C\c3ccncc3)c(=O)n2C1c1ccc2c(c1)OCO2 (centres undefined)	n	n	n	n	4.1µM
C=CCSc1ncc(C(=O)OCC)c(N)n1	n	n	n	n	n
COc1ccc(C2SCC(=O)Nc3c2c(=O)[nH]n3C2CCCCCC2)cc1 (centres undefined)	n	n	40µM	n	n
COC(=O)c1ccc(NC(=O)C(=O)NCC(c2cccnc2)N2CCc3ccccc32)cc1 (centres undefined)	x	x	n	n	x
COc1ccccc1N/C(N)=N/c1nc(CSc2ccc(C)cc2)cc(=O)[nH]1	u	n	n	u	n
CCOc1ccc(-n2c(N)c(-c3nc4ccccc4[nH]3)sc2=S)cc1	x	n	n	n	n
COc1ccc2[nH]c3c(c2c1)[C@@H]1CCN2C(=O)CCC[C@H](C3)[C@H]12	n	n	n	-61	n
O=C(Nc1cccc(-c2nc3ccccc3o2)c1)C(F)(F)F	x	x	n	-103.5	x
Cc1sc2nc(CN3CCCC3)nc(N3CCC(C(N)=O)CC3)c2c1C	9.3µM	n	n	n	x
O=C(NCCc1cccc(F)c1)C1CCN(S(=O)(=O)c2ccccc2)CC1	n	n	n	n	n
Cc1ccc(C(=O)NCCc2ccc(S(N)(=O)=O)cc2)cc1-n1cnc2cccnc21	x	x	n	u	x
Cc1cc2ncn(C3CC(=O)N(Cc4ccc(N5CCCC5=O)cc4)C3=O)c2cc1C (centres undefined)	8.3µM	n	u	n	n
Cc1nn(CC(=O)Nc2ccc(C(=O)N3CCCCC3)cc2)c(=O)c2ccccc12	x	n	n	n	n
Oc1ccc(Br)cc1CN1CCN(c2ccccc2)CC1	n	n	n	u	1.7µM
CC(C)CCNC(=O)c1onc(CSc2nc3ccccc3[nH]2)c1C(=O)NCCC(C)C	2.33µM	n	n	u	u
c1cc2n(c1)-c1c(ccc3c1OCO3)CNC2c1ccc2c(c1)OCO2 (centres undefined)	n	n	n	n	u
Cc1nn(CC(=O)NC2(C#N)CCCCC2)c(C)c1[N+](=O)[O-]	n	x	n	n	n
Cc1ccc(/C=C2/C(=O)NC(=O)N(Cc3ccc(F)cc3)C2=O)o1	n	n	20µM	n	n
SMILES	Pf growth 96h	Giardia FBPA inh	Sm TGR block	HCMV antiviral	Pf growth 48h
CNS(=O)(=O)c1ccc2nc(NC(=O)c3ccc(N4C(=O)CCC4=O)cc3)sc2c1	3.7µM	n	n	n	u
CCOC(=O)N1CCC(N2Cc3cccc(C(=O)Nc4ccc(N(CC)CC)cc4C)c3C2=O)CC1	0.74µM	n	n	n	u
O=C(O)c1ccc(N=N/C(=N\Nc2ccc(C(=O)O)cc2)c2ccccc2)cc1	n	x	n	n	n
CC(C)Oc1ccc2c(c1)OC(c1ccccc1)(C(F)(F)F)NC2=O (centres undefined)	0.19µM	n	n	n	0.83µM
Cc1ccc(N/C(N)=N/c2nc(CSc3ccc(C)cc3)cc(=O)[nH]2)cc1	x	n	n	n	n
COc1ccc(CCN(Cc2ccccn2)C(=S)Nc2ccc(C)cc2)cc1OC	n[1.15 µM]	n	n	n	n
CN1CCN(c2ccc([N+](=O)[O-])c(-n3nc(-c4ccccc4)c4ccccc4c3=O)c2)CC1	8.3µM	n	n	n	u
c1ccc2c(c1)[nH]c1c(N3CCC4(CC3)OCCO4)ncnc12	u	n	n	x	x
O=C(NCCc1ccccc1)C1CCN(C2CCN(C(=O)CC3=CCCCC3)CC2)CC1	n	n	n	n	u
COc1ccc(-c2noc(CCCC(=O)Nc3cccc(Cl)c3C)n2)cc1	x	x	n	-77	x
COc1ccc(C(=O)C2CCCN(C(=O)C3=CCCC3)C2)c(C)c1 (centres undefined)	u	n	n	n	n
Clc1ccc(COC(Cn2ccnc2)c2ccc(Cl)cc2Cl)cc1 (centres undefined)	1.85µM	n	n	n	2.08µM
O=c1c(O)c(-c2cc(O)c(O)c(O)c2)oc2cc(O)cc(O)c12	n	u	3.5µM	u	n
CC(O)[C@H]1CN=C(N)N1CCc1cc(C(F)(F)F)cc(C(F)(F)F)c1 (some centres undefined)	n	n	n	n	u
COc1cccc(CNC(=O)c2ccc(-c3nc(CS(=O)(=O)c4ccccc4)c(C)o3)cc2)c1	x	x	28µM	n	x
Cc1ccc(CNCC2CCCO2)s1 (centres undefined)	n	n	n	n	x
NCCC[C@@H](CC(=O)N[C@@H]1CCNC[C@H]1C(=O)N[C@H](CC(=O)N[C@@H](CCC(=O)O)CC(=O)O)Cc1ccccc1)NC(=O)C[C@H](Cc1c[nH]c2ccccc12)NC(=O)[C@@H]1CCCC[C@H]1N	x	n	x	x	x
CCN(CC(=O)NCc1cccs1)C(=O)c1ccc(N(C)S(=O)(=O)c2ccc(C)cc2)cc1	x	x	x	n	x
CCCCc1cc(=O)oc2c(CN3CCN(C)CC3)c(O)ccc12	u	n	n	n	12µM
COc1ccc2cc(C3(C)NC(=O)N(CC(=O)NCC(F)(F)F)C3=O)ccc2c1 (centres undefined)	n	n	n	n	n
CC(OC(=O)/C=C/c1ccco1)C(=O)NC1CCCCC1C (centres undefined)	n	x	44.7µM	n	n
CCCCNC(=O)c1onc(CSc2ccccc2)c1C(=O)NCCCC	11.7µM	x	n	n	u
COC(=O)C1=C(c2ccc(F)cc2OCc2ccccc2)C[C@@H]2CC[C@H]1N2C(=O)NCc1ccccc1Br	1.31µM	x	n	n	4.15µM
COc1ccc(Cc2nc(-c3ccc(NC(=O)c4cccnc4)cc3)no2)cc1	n	n	n	n	5.2µM
CCCCNc1nc(C)nc2c1nc(-c1ccccc1)n2CCCN(C)C	x	n	x	x	x
O=C(NCC1CC1)c1ccc(-c2cn[nH]c2)c2ccoc12	x	x	x	n	x
